Compounds with a hit are over-represented: about 1% of the library has one in this group of screens.
S1P4 antagonist = S1P4 receptor antagonists, primary screen, cell-based; S1P4-expressing cells, antagonist mode, reporter read-out; actives 0.26% (n = 220,000); Sphingosine 1-phosphate receptor 4 (Homo sapiens), O95977; inhibition, % at 4.98 µM; in the data active = inhibition above about 29%;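 also: 0% = wells stimulated with agonist and 100% = vehicle wells without agonist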
Target sequence (O95977 whole entry, looked up): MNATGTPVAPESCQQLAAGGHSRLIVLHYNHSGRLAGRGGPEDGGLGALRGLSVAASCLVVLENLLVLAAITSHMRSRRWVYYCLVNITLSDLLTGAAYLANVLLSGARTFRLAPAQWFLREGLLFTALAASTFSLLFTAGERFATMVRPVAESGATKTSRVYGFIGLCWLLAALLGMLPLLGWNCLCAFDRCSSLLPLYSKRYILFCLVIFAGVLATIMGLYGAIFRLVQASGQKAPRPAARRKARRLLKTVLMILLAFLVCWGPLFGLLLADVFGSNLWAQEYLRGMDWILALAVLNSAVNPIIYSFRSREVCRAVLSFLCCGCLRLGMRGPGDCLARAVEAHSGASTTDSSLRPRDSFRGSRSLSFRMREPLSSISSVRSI
TNF death inh = inhibitors of TNF-alpha triggered necroptosis, primary screen, cell-based, Jurkat FADD-/-, single concentration; Jurkat FADD-/- TNF necroptosis rescue, ATP luminescence, 24 h; 0 = TNF only, 100 = no-TNF cells; activation (protection from cell death), % at 10 µM; actives 0.068% (n = 220,000);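 active = activation, meaning protection from cell death, of at least 50% relative to plate controls; inactive = activation below 50%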;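 also: necroptosis triggered by 40 ng/mL TNF-alpha added together with compound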
S1P4 ag = S1P4 receptor agonists, primary screen, cell-based; Sphingosine 1-phosphate receptor 4 (Homo sapiens), O95977; actives 0.35% (n = 220,000); S1P4-expressing cell line, agonist reporter assay; activation, % at 4.98 µM; in the data active = activation above about 11%;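 also: 0% = DMSO vehicle and 100% = reference agonist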
Hsp70 activator = Hsp70 transcriptional activators, primary screen, cell-based, HeLa, Hsp70 promoter luciferase, luminescence, 10 µM; HeLa Hsp70 promoter luciferase reporter; scaled: vehicle 0, proteasome-inhibitor control 100%; activation, % at 10 µM; actives 0.04% (n = 200,000); AID 1203, 2008;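 active = activation above the mean across all tested compounds plus 3 SD, cutoff set per campaign, cut at about 5.5% in these data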;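 also: 100% = MG132 at 30 µM as the positive control and 0% = DMSO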
L929 necroptosis = inhibitors of zVAD-triggered necroptosis, primary screen, L929 cells; viability rescue, % at 10 µM; L929 zVAD necroptosis rescue, ATP luminescence, 24 h; with zVAD 60 µM; actives 0.38% (n = 220,000); AID 1377, 2008;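 active = activation, scaled between plate controls, above about 75%, limit read from the data; inactive = activation under that limit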;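 also: 0% = zVAD with DMSO and 100% = DMSO alone without zVAD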
HSV replic up = enhancers of HSV replication in host cells, fold increase, host cell viability; HSV replication augmentation in cells; actives 0.005% (n = 220,000); maximum fold increase; AID 1956, 2009; in the data active = maximum fold increase above about 1.5; inconclusive = no clear call, values can overlap the other calls; tested in PC3 cells
zVAD death conf = inhibitors of zVAD-triggered necroptosis in L929, confirmation, L929 cells, duplicate runs. actives 16% (n = 760). L929 zVAD-induced necroptosis rescue, ATP luminescence, 24 h. shares compounds with L929 necroptosis. activation (protection from necroptosis), % at 10 µM. AID 463117, 2010;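 active = mean protection from necroptosis of at least 50% over duplicate tests; inactive = mean protection below 50%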;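 also: 0% = cells with zVAD alone and 100% = vehicle cells without zVAD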
The depositor's hits bear a star; i = inactive; ? = inconclusive; · = no result given.

SMILES	S1P4 antagonist	TNF death inh	S1P4 ag	Hsp70 activator	L929 necroptosis	HSV replic up	zVAD death conf
Nc1ccc(Nc2nc(-c3cc4ccccc4oc3=O)cs2)cc1	-14.5	-5.9	0.9	0.0	79.9*	i	3.7
COc1ccc(/C=C/c2nc(-c3ccccc3O)n[nH]2)cc1OC	2.8	0.5	-1.7	-0.2	81.3*	i	4.0
CCOc1ccc(/C=C\C(C)=N\O)cc1	-8.7	7.7	-1.9	-0.1	99.0*	i	30.8
COc1ccc(CCNC(=O)C(=O)NCc2ccc(Cl)cc2)cc1OC	-8.2	1.4	0.3	-0.3	14.9	i	·
O=C(O)CSc1nc2ccccc2s1	7.7	1.2	1.5	·	-0.6	i	·
O=C(NC1CCCCCCC1)c1cc(COc2ccc3ncccc3c2)on1	-32.6	-6.3	2.5	0.5	76.4*	i	-0.4
CC(=O)Nc1ccccc1O	-9.8	1.2	1.1	-0.1	0.9	i	·
COc1ccc(CC(=O)Nc2ccc(C(=O)Nc3nccs3)cc2)cc1OC	0.0	13.7	1.2	-0.1	82.8*	i	63.2*
O=C(Nc1nccs1)c1cccc(N2C(=O)C3C4C=CC(C4)C3C2=O)c1 (stereo not drawn)	-12.2	11.0	0.1	-0.4	78.2*	i	17.3
CC(C)c1ccc(C(=O)NC(=S)Nc2ccc3[nH]c(=O)[nH]c3c2)cc1	3.9	-6.3	-0.5	·	80.7*	i	27.9
CCC1=C[C@H]2CN(C1)Cc1c([nH]c3ccccc13)[C@@](C(=O)OC)(c1cc3c(cc1OC)N(C)[C@H]1[C@@](O)(C(=O)OC)[C@H](OC(C)=O)[C@]4(CC)C=CCN5CC[C@]31[C@@H]54)C2	·	·	·	·	·	i	·
CC(=O)c1ccc(NC(=S)Nc2ccc3[nH]c(=O)[nH]c3c2)cc1	-38.1	0.1	2.8	-0.3	2.9	i	·
O=C(Nc1ccc(-c2csc(Nc3ccc(Cl)cc3)n2)cc1)c1cccc(C(F)(F)F)c1	·	7.8	·	·	82.1*	i	39.5
FC(F)(F)c1cnc(COc2ccc(Cl)cc2Cl)c(Cl)c1	-6.7	6.5	-1.3	·	-0.8	i	·
O=C(COC(=O)c1ccc(O)cc1)Nc1ccccc1[N+](=O)[O-]	1.9	0.1	0.2	-0.3	0.8	i	·
COC(=O)c1ccc2c(=O)n(CC3CCCO3)c(SCC(=O)NCCc3ccc(S(N)(=O)=O)cc3)nc2c1 (stereo not drawn)	-12.1	1.6	0.9	-0.2	1.3	i	·
Cc1cccc(-c2cc3nc4c(c(NCc5ccco5)n3n2)CCCC4)c1	-7.4	-3.1	0.6	-0.1	-0.1	i	·
CCn1c(SCc2ccc(C(=O)Nc3nccs3)cc2)nnc1-c1ccc(N)cc1	5.0	17.4	-2.4	-0.2	88.4*	i	71.1*
O=C(COC(=O)/C=C/c1cccc(F)c1)Nc1ncccn1	-13.0	0.6	-0.7	·	0.4	i	·
Cc1ccc(C(=O)Nc2nccs2)cc1	5.3	11.6	0.0	0.1	85.9*	i	38.9
CC(=O)C1=C(C)NC(SCC(=O)Nc2nccs2)=C(C#N)C1c1ccccc1Cl (stereo not drawn)	-5.2	14.5	-0.8	-0.3	82.0*	i	2.7
Cc1ncc(CO)c(/C=N/NC(=O)c2cc3c(s2)CCCC3)c1O	-13.4	-7.9	0.9	-0.1	64.0	i	·
CC1CCCCN1CCNC(=O)c1cc2c(=O)n(C)c3ccccc3c2n1C (stereo not drawn)	-10.7	7.1	-0.3	0.6	81.5*	i	37.2
O=C(Nc1nccs1)c1ccc(NC(=O)c2ccco2)cc1	9.0	20.9	-4.0	-0.3	84.4*	i	47.7
Cc1cccc(C)c1N1CCN(C(=O)Cn2cncn2)CC1	-6.3	0.8	2.2	-0.3	2.8	i	·
SMILES	S1P4 antagonist	TNF death inh	S1P4 ag	Hsp70 activator	L929 necroptosis	HSV replic up	zVAD death conf
CCOc1ccc(C(=O)NCc2ccccc2OC)cc1	-7.2	1.2	-1.5	-0.3	0.7	i	·
COc1ccc(N2C3=C(CC4=C2CC(C)(C)CC4=O)C(=O)CC(C)(C)C3)cc1	5.6	2.3	-0.8	0.3	95.0*	i	40.3
CCC(C)c1ccc(O)c(NC(=S)NC(=O)c2cccnc2)c1 (stereo not drawn)	6.8	-7.4	-0.5	0.3	-1.0	i	·
CC1(Cc2ccc3c(c2)OCO3)NC(=O)NC1=O (stereo not drawn)	-7.4	17.2	-0.8	-0.1	102.4*	i	58.7*
CCC(=O)Nc1nc2ccc3nc(C)sc3c2s1	16.5	-0.3	0.8	-0.1	84.0*	i	31.4
Cc1ccccc1OCC(=O)Nc1ccc(Cc2ccncc2)cc1	-21.3	3.5	0.8	0.5	78.6*	i	12.5
CC(=O)C1C(c2ccc(Br)cc2)C2C(C)=NN=C2CC1(C)O (stereo not drawn)	-9.7	0.8	-0.3	-0.4	0.0	i	·
COc1ccc(-n2cnc3ccccc32)cc1	1.0	0.3	-3.7	0.7	80.3*	i	38.3
CO/N=C\CC(=O)Nc1ccc(Cl)cc1Cl	-25.6	-3.6	0.2	0.1	2.5	i	·
Cc1ccc(CC2SC(N)=NC2=O)cc1 (stereo not drawn)	-4.1	2.7	1.6	0.1	83.4*	i	2.7
O=C(CCCn1c(=O)[nH]c2ccc(Br)cc2c1=O)NCc1ccc(Cl)cc1	-1.7	0.7	-1.8	0.0	-0.2	i	·
CCN(CC)CC#CCC(OC)(c1ccccc1)c1ccccc1	5.0	2.8	-0.2	-0.3	-0.4	i	·
CCC(=O)Nc1ccc(C(=O)CSc2nc3ccc(C)cc3[nH]2)cc1	-13.3	2.6	2.6	-0.3	75.6*	i	38.9
CCOc1ccc(/C=C/C(=O)CCC(=O)O)cc1	-8.6	0.6	-0.2	-0.1	-0.3	i	·
COc1cc(/C=N/Nc2nc3ccccc3[nH]2)cc(Br)c1OCC(=O)N(C)C	-1.7	63.9*	-1.1	-0.2	75.3*	i	60.2*
C/C(=N\OCC(=O)Nc1ccc2c(c1)OCCO2)c1ccc2c(c1)OCCO2	-7.8	0.7	-0.2	-0.3	85.5*	i	4.2
N#Cc1cccc(NC(=O)COc2ccc(-n3ccnc3)cc2)c1	-2.8	-2.2	1.5	-0.3	77.3*	i	67.7*
CC(=O)Oc1ccc(N2C(=O)C3C4C=CC(C5CC45)C3C2=O)cc1[N+](=O)[O-] (stereo not drawn)	-3.0	2.1	-0.1	-0.3	·	i	·
Cc1ccc(/C=C2/SC(=S)N(CC(=O)Nc3ncc(Cc4ccc(C)cc4)s3)C2=O)cc1	-2.3	-0.8	3.5	-0.4	75.2*	i	0.2
COCCNC(=O)CSc1nc2cc3c(cc2c(=O)n1Cc1ccco1)OCO3	-1.6	0.5	-1.4	-0.3	0.8	i	·
